According to PubChem BioAssay (NCATS):
Records with an inconclusive call do not appear. Unmarked numbers belong to inactive results. Calls of active or inactive are those of the source. Calls follow the shape of the dose curve; as a rule, active = well fitted cell-killing curve with a large enough effect; inconclusive = small, poorly fitted or top-dose-only effect; inactive = flat fitted curve, though single readings scatter.

Test: Cell Viability - LYMP2-026 (AID 989); also: nearly all actives have a fitted effect of over 50% in size
Conditions: LYMP2-026 lymphoblastoid cell viability, qHTS; series mostly up to 92.2 µM; activity change, negative = cytotoxic: at the top concentration
From the text: NIH Chemical Genomics Center [NCGC]
NIH Molecular Libraries Screening Centers Network [MLSCN]
National Institutes of Environmental Health Sciences [NIEHS]
National Toxicology Program [NTP]
We have developed a 1536-well cell-based assay for quantitative high throughput screening (qHTS) against a number of cell lines to determine in vitro cytotoxicity of small molecules. This particular assay uses a human lymphoblastoid cell line (LYMP2-026) purchased from Coriell Institute for Medical Research.
NCGC Assay Protocol Summary:
The CellTiter-Glo luminescent cell viability assay (Promega) is a homogeneous method to measure the number of viable cells in culture. The end point readout of this assay is based on quantitation of intracellular ATP, an indicator of metabolic activity, using the luciferase reaction. Luciferase catalyzes the oxidation of beetle Luciferin to oxyluciferin and light in the presence of ATP. The luminescent signal is proportional to amount of ATP present.
Using the CellTiter-Glo luminescent cell viability assay, the amount of cellular ATP was measured in the lymphoblastoid cell line with complete culture medium following compound treatment for 24 hours. The assay was performed in opaque white Kalypsys 1536-well plates. In the screen, tetraoctylammonium bromide was used as positive control. Library compounds were measured for their ability to cause acute toxicity in the cell line, as reflected by a decrease in intracellular ATP levels, in a concentration-dependent manner. […] AC50 values were determined from concentration-response data modeled with the standard Hill equation.
qHTS protocol for CellTiter Glo lymphoblastoid cellular assay
[Step] [Parameter] [Value] [Description]
1. Reagent; 5 uL; 2500 lymphoblastoid cells/well
2. Time; 5 hr; 37 C incubation
4. Controls; 23 nL; Tetraoctylammonium bromide 6.4pM to 92 uM
5. Time; 24 hr; 37 C incubation
6. Reagent; 5 uL; CellTiter Glo reagent
7. Time; 30 min; Room Temperature
8. Detection; Luminescence; Viewlux plate reader
Keywords: cell viability, cytotoxicity, lymphoblastoid cell line, luminescence, NTPHTS, NTPHTS_NCGC, NIEHS, DSSTox, MLSMR, MLSCN, NIH Roadmap, qHTS, NCGC
% is scaled to controls: 0 for no effect and ±100 for the full control effect; potency is read from the fitted curve at half-maximal effect.

Row | Compound | activity change, negative = cytotoxic | Potency
1 | CCCCCC/C(C=O)=C\c1ccccc1 | 4.46% | –
2 | CN(C)c1ccc(C2(c3ccc(N(C)C)cc3)OC(=O)c3cc(N(C)C)ccc32)cc1 | -11.6% | –
3 | C/C=C1\C(=O)C[C@H]2[C@@H]3CCC4=CC(=O)CC[C@]4(C)[C@H]3CC[C@]12C | -27.7% | –
4 | O=C(OCC(COC(=O)c1ccccc1)(COC(=O)c1ccccc1)COC(=O)c1ccccc1)c1ccccc1 | 6.98% | –
5 | CC(=O)Nc1ccc(C(=O)CCl)cc1 | – | 7.94 µM (active)
6 | CN1[C@H]2CC(OC(=O)[C@H](CO)c3ccccc3)C[C@H]1[C@H]1O[C@H]12 (stereo partly drawn) | – | inactive
7 | O=C1OC(O)C(C(Cl)Cl)=C1Cl (stereo not drawn) | – | 25.1 µM (active)
8 | O=[N+]([O-])c1cc([N+](=O)[O-])c2ccc(S(=O)(=O)O)cc2c1O | -11.9% | –
9 | Nc1ccc2cc3ccccc3cc2c1 | -3.93% | –
10 | C=CC(=O)OCCOCCOC(=O)C=C | – | 20 µM (active)
11 | Cc1cccc(O)c1C | 0.15% | –
12 | CNc1ccc(O)cc1 | – | 7.94 µM (active)
13 | O=C1OC2(c3cc(Br)c(O)c(Br)c3Oc3c2cc(Br)c(O)c3Br)c2c(Cl)c(Cl)c(Cl)c(Cl)c21 | -24.5% | –
14 | CCC(C)Nc1ccc(NC(C)CC)cc1 (stereo not drawn) | – | 7.94 µM (active)
15 | Cc1cc(O)c(C(C)(C)C)cc1Sc1cc(C(C)(C)C)c(O)cc1C | – | 25.1 µM (active)
16 | CCCCCCCC[N+](CCCCCCCC)(CCCCCCCC)CCCCCCCC | – | 7.94 µM (active)
17 | O=Cc1ccc(Cl)c(Cl)c1 | -8.55% | –
18 | O=C=Nc1ccc(Cc2ccc(N=C=O)cc2)cc1 | -0.0678% | –
19 | Cc1cc(Nc2ccc(O)cc2)ccc1N | – | 50.1 µM (active)
20 | O=C(/C=C/c1ccc(O)c(O)c1)OC1C[C@](O)(C(=O)O)C[C@@H](O)[C@H]1O (stereo partly drawn) | – | inactive
21 | c1ccc2c(c1)ccc1cc3c(ccc4ccccc43)cc12 | 1.37% | –
22 | C=C(C)c1ccccc1 | 1.69% | –
23 | c1ccc2c(c1)-c1cccc3c1c-2cc1ccccc13 | 4.36% | –
